Source: PubChem BioAssay
M1 PAM parental = nonselective calcium activators in parental CHO-K1 cells, primary screen, counter-screen for M1 PAM project, cell-based, Fluo-8 calcium fluorescence, full deck, 1536-well; actives 0.02% (n = 360,000); ATP EC20; 0% at ATP EC20, 100% at ATP max; activation, % at 3 µM;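 active means activation above the run cutoff, the mean activation of all test compounds plus 3 SD, cut at about 40% in these data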;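 further: peak over basal fluorescence ratio in a 140 s read after ATP addition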
M1 antag = human M1 muscarinic receptor antagonists, primary screen, CHO-K1 cells, Fluo-8 calcium fluorescence, 1536-well; CHO-K1 hM1, ACh EC80 antagonist; Muscarinic acetylcholine receptor M1 (Homo sapiens), P11229; inhibition, % at 3 µM; actives 1.3% (n = 360,000); AID 588852, 2011;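 active means percent inhibition above its own plate's cutoff, namely the mean of that plate's compound wells plus 3 SD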;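 further: peak over basal fluorescence ratio during 140 s after agonist addition; 0% = ACh EC80 plus DMSO and 100% = DMSO alone without agonist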
Target sequence (P11229 whole entry, looked up): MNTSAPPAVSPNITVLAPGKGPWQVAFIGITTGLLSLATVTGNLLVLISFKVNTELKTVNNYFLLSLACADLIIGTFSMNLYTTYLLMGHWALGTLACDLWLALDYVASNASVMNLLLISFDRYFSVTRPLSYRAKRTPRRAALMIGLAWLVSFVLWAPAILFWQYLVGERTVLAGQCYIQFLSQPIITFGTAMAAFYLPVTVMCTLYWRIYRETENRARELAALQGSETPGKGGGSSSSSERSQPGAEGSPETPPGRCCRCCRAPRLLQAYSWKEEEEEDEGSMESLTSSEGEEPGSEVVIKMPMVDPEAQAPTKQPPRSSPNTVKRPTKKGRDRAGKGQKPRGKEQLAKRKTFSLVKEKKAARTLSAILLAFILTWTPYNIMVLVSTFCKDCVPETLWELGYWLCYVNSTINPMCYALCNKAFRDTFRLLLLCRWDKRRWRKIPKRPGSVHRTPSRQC
M1 ag parental = counter-screen for M1 agonists: effect in parental CHO-K1 cells; Fluo-8 calcium fluorescence; scaled to maximal ATP response, vehicle zero; activation, % at 3 µM; actives 0.48% (n = 360,000); AID 602248, 2012; in the data active means activation above about 15%;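 further: untransfected CHO-K1 host cells lacking M1 receptor as counterscreen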
CHO-K1 Ca antag = M1 antagonist counterscreen hit in parental CHO-K1 cells; ATP-induced calcium, Fluo-8 fluorescence; inhibition, % at 3 µM; actives 0.6% (n = 360,000);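 active means inhibition above a per-plate cutoff, the plate's mean sample inhibition plus 3 SD, cut at about 24% in these data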;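 further: 0% = DMSO plus EC80 ATP and 100% = DMSO alone without ATP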
CHRM1 agonist = human M1 muscarinic receptor agonists, primary screen, Fluo-8 calcium fluorescence, CHO-K1 cells, HTS. Muscarinic acetylcholine receptor M1 (Homo sapiens), P11229. CHO-K1 hM1, agonist mode; 0% DMSO, 100% acetylcholine EC100. activation, % at 3 µM. actives 0.33% (n = 360,000). AID 588814, 2011;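 active means activation above the run's mean compound activation plus 3 SD, cut at about 16% in these data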;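 further: peak over basal fluorescence ratio within a 140 s kinetic read after compound addition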
CHRM1 PAM = human M1 muscarinic receptor positive allosteric modulators, primary screen, CHO-K1 cells, Fluo-8 calcium fluorescence, 1536-well; Muscarinic acetylcholine receptor M1 (Homo sapiens), P11229; CHO-K1 hM1, ACh EC20; 0% = ACh EC20, 100% = maximal ACh; activation, % at 3 µM; actives 0.088% (n = 360,000); AID 588819, 2011; in the data active means activation above about 19%, passing the limit was not always enough
* marks the source's active call; other numbers are inactive results; · = not tested or not shown. Most compounds without a hit are left out; they make up all but 2.3% or so of the library.

SMILES	M1 PAM parental	M1 antag	M1 ag parental	CHO-K1 Ca antag	CHRM1 agonist	CHRM1 PAM
CCOC(=O)C1(Cc2ccccc2)CCCN(Cc2cccc(C(C)=O)c2)C1 (stereo unspecified)	4.8	2.6	15.6*	1.4	-4.9	3.9
C/C(=N\OCc1ccc(C#N)cc1)c1ccc(S(=O)(=O)N(C)C)cc1	-7.1	28.1	15.4*	9.2	-3.4	-18.2
Cc1cccc(C)c1-n1nnnc1C(c1cc2ccccc2o1)N1CCN(C/C=C/c2ccccc2)CC1 (stereo unspecified)	13.9	56.1*	1.2	-21.7	-3.6	-24.9
COc1cc(/C=C(\C#N)c2nc3ccccc3o2)ccc1O	-21.0	40.4*	45.3*	30.3*	35.4*	-15.0
CCc1nc2ccc(C(=O)NCc3ccc4c(c3)OCO4)cn2c1N(CCC(C)C)CCN(C)C	-1.8	-7.7	0.4	1.2	4.5	-0.2
O=C1OCCC1=COCCCCCCOC=C1CCOC1=O	13.3	-11.6	2.9	-1.3	-0.6	1.3
O=C(Nc1ccc(Cl)c(Cl)c1)c1cccc(S(=O)(=O)NCc2cccnc2)c1	2.5	21.6	19.8*	28.2*	1.2	-6.2
O=C(NC1CCCCC1)C1COc2ccccc2O1 (stereo unspecified)	3.4	45.9*	0.5	-3.2	-7.3	-25.7
Cc1ccc(/C=C/C(=O)NCCCn2ccnc2)cc1	8.2	10.0	17.8*	16.1	-11.9	-3.2
C#Cc1cccc(C(=O)N2CCCC(C(=O)c3ccc(OC)cc3C)C2)c1 (stereo unspecified)	-21.8	-1.7	1.1	24.9*	-3.7	1.4
NC(c1csc(Nc2ccc(C(=O)c3ccccc3)cc2)n1)C1CCCCC1 (stereo unspecified)	7.7	-1.8	2.5	8.6	0.3	0.9
CCc1nc2c(OCc3ccc(C(F)(F)F)cc3)cccn2c1N(C)C(=O)c1ccncc1	5.4	-13.0	0.3	3.5	-5.9	7.9
COC(=O)c1cc2c(cc1Cl)N1CCCCCC1=NS2(=O)=O	-21.4	8.8	0.1	23.8*	-2.2	-3.4
CCOC(=O)c1ccc(NC(=O)C(=O)NCCc2ccc(OC)cc2)cc1	27.2	0.5	0.5	-0.5	-4.7	12.6
CC1Sc2ccc(C(=O)N(CCc3ccccc3)Cc3ccccc3)cc2NC1=O (stereo unspecified)	14.3	4.1	2.8	-4.4	-4.3	-6.0
CN(C)CCOc1ccc2c(c1)Sc1ccccc1CC2=O	-0.7	8.6	3.9	9.1	10.3	-5.7
O=C(CCC(=O)N1CCOc2ccc(Cl)cc21)N1CCN(c2ccccn2)CC1	-0.3	-4.3	1.4	3.8	-7.3	8.7
Cc1ccc(-c2csc(=Nc3cccnc3)n2CCCN2CCCC2=O)cc1C	-1.6	9.6	1.3	3.2	-8.1	-6.5
Cc1ccc(NC(=O)c2cc([N+](=O)[O-])ccc2N2CCOCC2)cc1S(=O)(=O)N(C)C	12.6	52.4*	2.8	-13.2	-5.0	-23.0
O=C(CN1CCN(c2ccccc2O)CC1)NC(c1ccccc1)c1ccccc1	10.2	-3.5	0.1	-2.6	-6.1	6.1
Cn1nc(C(C)(C)C)cc1C(=O)NCc1ccc2c(c1)OCO2	-5.4	19.3	12.7	39.2*	4.7	-0.7
O=C(COC(=O)/C=C/c1cccc(F)c1)Nc1ncccn1	20.0	-13.9	1.1	-16.8	-3.2	24.5*
O=C(CCC(=O)N1CCN(c2ccc(F)cc2)CC1)N1CCN(c2ccc(F)cc2)CC1	8.5	-8.5	6.7	-5.1	-0.9	1.2
COc1ccccc1NC(=S)N(Cc1ccccn1)Cc1ccccc1Cl	5.0	-14.5	6.7	36.1*	-4.6	6.6
O=C(Nc1ccccc1F)C1CCCN1S(=O)(=O)c1cccc2nsnc12 (stereo unspecified)	-13.3	-8.6	-0.2	58.2*	-0.1	4.8
COc1ccccc1CNC(=O)COc1cc2c(c3oc(=O)cc(C)c13)CCC(C)(C)O2	-14.1	33.5*	1.4	0.7	-5.0	-24.9
